# Test results as given in PubChem BioAssay (NCATS).
# Records with an inconclusive call do not appear. Entries that show only a call come without a potency. Active and inactive are the calls of the source. Unless noted, calls follow the shape of the dose curve; as a rule, active = well fitted curve in the direction sought with a large enough effect; inconclusive = small, poorly fitted or top-dose-only effect, or another doubt; inactive = no such curve, though single readings can be large; an effect the other way counts as inactive or inconclusive.
# Tests used:
# [1] = qHTS for Inhibitors of the Functional Ribonucleoprotein Complex (vRNP) of Lassa (LASV) Arenavirus: LASV Primary Screen - GLuc reporter signal (AID 1347082; calls by dose curve; tested in HEK293 reporter line; also: series mostly up to about 57 µM; nearly all actives have a fitted effect of over 60% in size)
# [2] = molecular target: Nucleoprotein (Lymphocytic choriomeningitis virus (strain Armstrong)) (UniProt P09992); test: qHTS for Inhibitors of the Functional Ribonucleoprotein Complex (vRNP) of Lymphocytic Choriomeningitis Arenaviruses (LCMV): LCMV Primary Screen - GLuc reporter signal (AID 1347086; calls by dose curve; also: nearly all actives have a fitted effect of over 70% in size; also: potency is read from the fitted curve at half-maximal effect)
# [3] = qHTS of pediatric cancer cell lines to identify multiple opportunities for drug repurposing: Primary screen for TC32 cells (AID 1347089); also: nearly all actives have a fitted effect of over 60% in size; also: potency is read from the fitted curve at half-maximal effect
# Summary of the method: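 Measured quantity: luminescence from CellTiter-Glo, reflecting metabolically active TC32 cells following 48 h of compound. Curves came straight from multi-point titrations, with 8 or 11 points in primary and 11 in confirmatory screening.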
# [4] = qHTS of pediatric cancer cell lines to identify multiple opportunities for drug repurposing: Primary screen for DAOY cells (AID 1347090); also: nearly all actives have a fitted effect of over 55% in size; also: potency is read from the fitted curve at half-maximal effect
# Summary of the method: (§1)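 Cell viability, CellTiter-Glo luminescence; 500-1,000 cells/well, 8- or 11-point titration, 48 h compound exposure at 37 degrees C, 5% CO2. Controls: DMSO neutral, bortezomib 2.3 µM final as positive.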
# [5] = qHTS of pediatric cancer cell lines to identify multiple opportunities for drug repurposing: Primary screen for A673 cells (AID 1347092); also: nearly all actives have a fitted effect of over 45% in size; also: potency is read from the fitted curve at half-maximal effect
# Summary of the method: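 Cells are plated, rested 5 h, dosed by pintool, incubated 48 h, then lysed with CellTiter-Glo and read by luminescence. DMSO is the neutral control; bortezomib at 2.3 uM final is the positive control.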
# [6] = qHTS for Inhibitors of the Functional Ribonucleoprotein Complex (vRNP) of Lassa (LASV) Arenavirus: Viability assay - alamar blue signal for LASV Primary Screen (AID 1347083; calls by dose curve; tested in HEK293 reporter line; also: nearly all actives have a fitted effect of over 80% in size; also: potency is read from the fitted curve at half-maximal effect)
# [7] = qHTS for Inhibitors of the Functional Ribonucleoprotein Complex (vRNP) of Lymphocytic Choriomeningitis Arenaviruses (LCMV): Viability assay - alamar blue signal for LCMV Primary Screen (AID 1347085; calls by dose curve; tested in HEK293 reporter line; also: nearly all actives have a fitted effect of over 80% in size; also: potency is read from the fitted curve at half-maximal effect)
# [8] = qHTS of pediatric cancer cell lines to identify multiple opportunities for drug repurposing: Primary screen for SK-N-MC cells (AID 1347093); also: potency is read from the fitted curve at half-maximal effect
# Summary of the method: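 Metabolically active cells were quantified by ATP-dependent luminescence (CellTiter-Glo, 15 min at room temperature) following 48 h treatment. Cells had been plated at 500-1,000 per well and settled for 5 h beforehand.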
# [9] = qHTS of pediatric cancer cell lines to identify multiple opportunities for drug repurposing: Primary screen for SJ-GBM2 cells (AID 1347091); also: potency is read from the fitted curve at half-maximal effect
# Summary of the method: as §1
# Sequence of Nucleoprotein (Lymphocytic choriomeningitis virus (strain Armstrong)) (P09992 whole entry, looked up): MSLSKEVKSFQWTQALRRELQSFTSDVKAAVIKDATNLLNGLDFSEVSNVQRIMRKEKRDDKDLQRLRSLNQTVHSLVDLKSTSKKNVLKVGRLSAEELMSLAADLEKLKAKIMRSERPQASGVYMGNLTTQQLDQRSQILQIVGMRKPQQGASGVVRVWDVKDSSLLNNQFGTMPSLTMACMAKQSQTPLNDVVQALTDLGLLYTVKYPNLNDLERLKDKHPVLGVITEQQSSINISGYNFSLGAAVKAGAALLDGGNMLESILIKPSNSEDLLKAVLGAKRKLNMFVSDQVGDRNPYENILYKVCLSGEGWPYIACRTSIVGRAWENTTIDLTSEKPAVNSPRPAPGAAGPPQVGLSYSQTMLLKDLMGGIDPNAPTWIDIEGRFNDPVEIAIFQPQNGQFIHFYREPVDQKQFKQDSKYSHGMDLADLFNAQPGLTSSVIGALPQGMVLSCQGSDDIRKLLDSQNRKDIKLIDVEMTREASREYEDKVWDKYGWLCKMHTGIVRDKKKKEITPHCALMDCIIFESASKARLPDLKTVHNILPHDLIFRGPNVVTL
smiles,measurement,setting,value
CCCC(CCC)C(=O)O,Potency,[1],inactive
same,Potency,[2],inactive
Cn1cc(C2=C(c3cn(C4CCN(Cc5ccccn5)CC4)c4ccccc34)C(=O)NC2=O)c2ccccc21,Potency,[1],inactive
same,Potency,[3],inactive
same,Potency,[4],inactive
same,Potency,[5],3720 nM (active)
C[C@@H]1[C@@H](C(=O)C[C@H]2O[C@@H]3O[C@]4(C)CC[C@@H]5[C@H](C)CC[C@@H]([C@H]2C)[C@@]35OO4)O[C@@H]2O[C@]3(C)CC[C@H]4[C@H](C)CC[C@@H]1[C@@]24OO3,Potency,[6],inactive
same,Potency,[7],21700 nM (active)
same,Potency,[8],372 nM (active)
CNS(=O)(=O)CCc1ccc2[nH]cc(C3CCN(C)CC3)c2c1,Potency,[1],inactive
same,Potency,[2],inactive
CO[C@@]12[C@H](COC(N)=O)C3=C(C(=O)C(C)=C(N)C3=O)N1C[C@@H]1N[C@@H]12,Potency,[1],inactive
same,Potency,[2],inactive
Nc1ccn([C@@H]2O[C@H](CO)[C@@H](O)C2(F)F)c(=O)n1,Potency,[1],inactive
same,Potency,[2],inactive
Nc1nc(N)c2nc(-c3ccccc3)c(N)nc2n1,Potency,[1],inactive
same,Potency,[2],inactive
CC(=O)N(O)CCCCCNC(=O)CCC(=O)N(O)CCCCCNC(=O)CCC(=O)N(O)CCCCCN,Potency,[1],inactive
same,Potency,[7],inactive
same,Potency,[2],inactive
CCC(=O)C(CC(C)N(C)C)(c1ccccc1)c1ccccc1 (stereo not drawn),Potency,[1],inactive
same,Potency,[7],inactive
same,Potency,[2],inactive
same,Potency,[3],inactive
same,Potency,[4],34700 nM (active)
same,Potency,[9],inactive
C[C@H]1O[C@@H](O[C@H]2[C@@H](O)C[C@H](O[C@H]3[C@@H](O)C[C@H](O[C@H]4CC[C@@]5(C)[C@H](CC[C@@H]6[C@@H]5CC[C@]5(C)[C@@H](C7=CC(=O)OC7)CC[C@]65O)C4)O[C@@H]3C)O[C@@H]2C)C[C@H](O)[C@@H]1O,Potency,[3],37.4 nM (active)
same,Potency,[4],13.3 nM (active)
same,Potency,[5],13.3 nM (active)
same,Potency,[8],5.3 nM (active)
Cc1ccc(-n2nc(C(C)(C)C)cc2NC(=O)Nc2ccc(OCCN3CCOCC3)c3ccccc23)cc1,Potency,[1],inactive
same,Potency,[2],inactive
Cc1cc2c(C(C)C)c(O)c(O)c(C=O)c2c(O)c1-c1c(C)cc2c(C(C)C)c(O)c(O)c(C=O)c2c1O,Potency,[6],30600 nM (active)
same,Potency,[7],inactive
CCc1nn(CCCN2CCN(c3cccc(Cl)c3)CC2)c(=O)n1CCOc1ccccc1,Potency,[7],inactive
CCOC(=O)C1(c2ccccc2)CCN(CCC(C#N)(c2ccccc2)c2ccccc2)CC1,Potency,[6],inactive
Cc1nc(Nc2ncc(C(=O)Nc3c(C)cccc3Cl)s2)cc(N2CCN(CCO)CC2)n1,Potency,[7],inactive
same,Potency,[2],inactive
CCN(CC)CCN1C(=O)CN=C(c2ccccc2F)c2cc(Cl)ccc21,Potency,[7],inactive
same,Potency,[2],inactive
same,Potency,[3],inactive
same,Potency,[4],inactive
same,Potency,[9],inactive
same,Potency,[5],inactive
C[C@@H]1[C@@H](CC(C[C@H]2O[C@@H]3O[C@]4(C)CC[C@@H]5[C@H](C)CC[C@@H]([C@H]2C)[C@@]35OO4)C[S+](=O)([O-])c2ccc(COC(=O)N(C)C)cc2)O[C@@H]2O[C@]3(C)CC[C@H]4[C@H](C)CC[C@@H]1[C@@]24OO3 (stereo partly drawn),Potency,[7],inactive
same,Potency,[2],inactive
same,Potency,[9],469 nM (active)
same,Potency,[8],372 nM (active)
Cc1sc2c(c1C)C(c1ccc(Cl)cc1)=N[C@@H](CC(=O)OC(C)(C)C)c1nnc(C)n1-2,Potency,[6],2430 nM (active)
same,Potency,[7],1090 nM (active)
same,Potency,[2],385 nM (active)
same,Potency,[9],2640 nM (active)
same,Potency,[5],469 nM (active)
